Laboratory results reported in PubChem BioAssay (NCI).
This is part of a sample that, as a whole, favours compounds with a hit. Of some 79,000 tested, about 15% had one in any assay. Cut-off read from the data, not from the text of the source: active = growth inhibition above about 70%; inactive = the rest.

Legend:
[1] = NCI Yeast Anticancer Drug Screen. Data for the rad50 strain (AID 155);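 note: 0% = growth of vehicle-only cultures of the same strain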; conditions: S. cerevisiae rad50 strain growth inhibition; at 50.0 µM; active compounds read high
In short: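 Yeast carrying a defined DNA repair defect were exposed to test compounds, and growth was compared with vehicle-treated controls to give percent inhibition.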

[2] = NCI Yeast Anticancer Drug Screen. Data for the mec2-1 strain (AID 157); conditions: S. cerevisiae mec2-1 strain, at 50.0 µM, active compounds read high
In short: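 Compounds were applied to mec2-1 yeast cells. Their growth was then compared with that of vehicle-treated cultures to give growth inhibition.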

[3] = NCI Yeast Anticancer Drug Screen. Data for the sgs1 mgt1 strain (AID 161);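 note: 0% = growth of cultures given vehicle only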; conditions: S. cerevisiae sgs1 mgt1 strain, at 50.0 µM, active compounds read high
In short: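 Percent growth inhibition was derived by comparing compound-exposed mutant yeast with vehicle-exposed cultures. The strain carries alterations in DNA damage repair.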

[4] = NCI Yeast Anticancer Drug Screen. Data for the cln2 rad14 strain (AID 165);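 note: 0% = growth equal to vehicle treated cultures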; conditions: S. cerevisiae cln2 rad14 strain, at 50.0 µM, active compounds read high
In short: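 Strain: cln2 rad14 yeast, altered in cell cycle control and DNA damage repair. Read-out: growth inhibition vs vehicle.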

[5] = NCI Yeast Anticancer Drug Screen. Data for the bub3 strain (AID 167); conditions: S. cerevisiae bub3 mutant strain, at 50.0 µM, active compounds read high
In short: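 Compounds were applied to a genetically altered yeast strain carrying a cell-cycle control defect. Growth inhibition was scored against vehicle-treated controls.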

[6] = NCI Yeast Anticancer Drug Screen. Data for the mlh1 rad18 strain (AID 175); conditions: S. cerevisiae mlh1 rad18 strain growth inhibition; at 50.0 µM; active compounds read high
In short: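 A repair-deficient yeast strain is exposed to test compound, and growth is scored relative to vehicle-treated controls.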

Measured: growth inhibition

[N-]=[N+]=NC1C2CC3CC(C2)CC1C3 (stereo not given)
inactive: [1] -15.7% | [2] 8.3% | [3] -7.2% | [4] -6.6% | [5] -10.7% | [6] -24.8%

CC1=CC(=O)NP(=O)(Oc2ccc(C)cc2)N1 (stereo not given)
inactive: [1] -7.7% | [2] 16.1% | [3] -4.65% | [4] -0.75% | [5] -25.3% | [6] -4.4%

CCC1(c2ccccc2)C(=O)N(CCCl)C(=O)N(CCCl)C1=O
inactive: [1] 27.7% | [2] 15.8% | [3] 4.35% | [4] -21.7% | [5] 12.2% | [6] 17.4%

O=C([O-])CN(CCN(CC(=O)[O-])CC(=O)O)CC(=O)O.[Fe+5].[Na+]
inactive: [1] -12.6% | [2] -13.3% | [3] 0.35% | [4] -35.8% | [5] -2.85% | [6] -8.4%

COC1CC(OC2C(C)OC(OC3C(C)OC(OC4C(C)OC(O[C@H]5CC[C@@]6(C)C(=CC[C@]7(O)[C@@H]6C[C@@H](OC(C)=O)[C@@]6(C)[C@]7(O)CC[C@@]6(O)C(C)=O)C5)CC4OC)CC3OC)CC2OC)OC(C)C1O (stereo not given in full)
inactive: [1] -7.85% | [2] -7.45% | [3] -9.55% | [4] -3.7% | [5] -12.7% | [6] -47.1%
